Compound activity as filed in PubChem.
TDP1 cell noCPT = qHTS for Inhibitors of human tyrosyl-DNA phosphodiesterase 1 (TDP1): qHTS in cells in absence of CPT; AID 686978, 2013; 420,000 tested, 15% active; DT40 Tdp1-/- hTDP1 cells, no CPT, ATP luminescence, 48 h; Potency, µM (series often up to 46.2 µM), inactives show at the top dose activity change, negative = growth inhibition, usual class: inhibitors; note: % is set by controls: 0 for no effect and ±100 for the full control effect; nearly all actives have a fitted effect of over 55% in size
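Growth of hTDP1-complemented DT40 Tdp1-knockout cells is measured by ATP luminescence after at least 48 hr compound exposure at 37 °C, with DMSO substituting for the 20 nM CPT used in the parallel screen.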
DT40 TDP1 CPT = growth inhibition of DT40 Tdp1-/-;hTDP1 cells with camptothecin (screen for TDP1 inhibitors); Potency, µM (titrated, usually from 46.2 µM), for inactives: at the highest dose activity change, negative = growth inhibition, usual class: inhibitors; chicken DT40 Tdp1-/-;hTDP1 cells + 20 nM CPT, ATP luminescence, 48 h; 420,000 tested, 12% active; note: % is set by controls: 0 for no effect and ±100 for the full control effect; nearly all actives have a fitted effect of over 55% in size
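Cell growth measured by CellTiter-Glo luminescence after a minimum 48 h, 37 C compound exposure with 20 nM CPT in Tdp1-knockout DT40 cells stably expressing hTDP1, seeded 400/well; qHTS titration format.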
ATXN2 expr inh = inhibitors of ATXN2 expression | 360,000 tested, 0.72% active | HEK-293 ATXN2-luciferase reporter, luminescence, 24 h | AID 1745845 | Potency, µM (series often up to 57 µM), for inactives: top-dose activity change, negative = inhibition, actives largely listed as inhibitors; note: % is set by controls: 0 for no effect and ±100 for the full control effect; nearly all actives have a fitted effect of over 55% in size
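qHTS (up to 57 uM final) was run with 24 h compound exposure of reporter cells at 37 °C. Each well was multiplexed: SteadyGlo luminescence measured ATXN2-luciferase expression after a fluorogenic Gly-Phe-AFC viability readout (25 uM final).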
TGFb inhibitor = inhibitors of TGF-b signaling; AID 588855; Potency, µM (doses to about 46.1 µM), for inactives: top-dose activity, negative = inhibition, hits mostly inhibitors; 410,000 tested, 1.2% active; HepG2 CAGA-GFP TGF-b/SMAD3 reporter, GFP fluorescence, 18 h; TGF-beta stimulated, 500 pg/mL final; note: % is set by controls: 0 for no effect and ±100 for the full control effect; nearly all actives have a fitted effect of over 65% in size
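TGF-beta reporter screen: HEPG2 CAGA-GFP, 1% FBS, 500 pg/mL TGF-beta final, 18 h; per-cell GFP summed per well; curves fitted and categorized by class.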
HepG2 viability = kills HepG2 cells in TGF-b inhibitor counter-screen; HepG2 CAGA-GFP viability, ATP luminescence, 18 h; Potency, µM (highest dose often 46.1 µM), without a hit: at the top dose activity change, negative = cytotoxicity, most hits filed as cytotoxic; 410,000 tested, 0.76% active
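HepG2 CAGA-GFP cells (1000/well, DMEM with 1% FBS) received compound, then TGF-beta at 500 pg/mL final, and were incubated 18 hours at 37 degrees C. Viability was read by CellTiter-Glo luminescence. Media-only wells were set as complete cell-killing and DMSO as no toxicity.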
ATXN viability = viability counter-screen for ATXN expression inhibitors | Potency, µM (series often up to 56.7 µM), actives largely listed as cytotoxic | S2 cells (HEK-293 line with an ATXN2-luciferase reporter) viability, CellTiter-Fluor protease fluorescence, 24 h | AID 651635 | 400,000 tested, 0.49% active; note: nearly all actives have a fitted effect of over 40% in size
Active calls of the source: *; i = inactive; u = inconclusive; x = no result given; ! = not confirmed by another sample; [ ] = another dose, or the depositor's remark. This is a sample that favours compounds with a hit; in the whole collection about 17% have one here. Calls come from the whole dose curve; as a rule, active = well fitted curve in the direction sought with a large enough effect; inconclusive = small, poorly fitted or top-dose-only effect, or another doubt; inactive = no such curve, though single readings can be large; an effect the other way counts as inactive or inconclusive. Potency is the fitted concentration of half-maximal effect.

SMILES	TDP1 cell noCPT	DT40 TDP1 CPT	ATXN2 expr inh	TGFb inhibitor	HepG2 viability	ATXN viability
CNC(C)C(=O)NC(C(=O)NC(C)C(=O)Nc1cccc2ccccc12)C(C)C (centres undefined)	-1%	0%	4%	u	-26%	i
CCN(CC)CCCC(C)Nc1cc(/C=C/c2ccccc2Cl)nc2cc(Cl)ccc12 (centres undefined)	0.89µM*	0.63µM*	x	2.8µM*	2.8µM*	x
CCc1ccc2oc(C(=O)NCC(c3ccc(OC)cc3)N3CCCCC3)c(C)c2c1 (centres undefined)	16µM*	23µM*	3%	9%	2%	i
CSc1ccc(CCNC(=O)c2ccc3c(c2)nc2n3CCC(C)C2)cc1 (centres undefined)	13µM*	21µM*	x	-8%	-1%	x
COc1cccc(C(=O)N(Cc2cccnc2)c2nc3c(OC)ccc(C)c3s2)c1OC	23µM*	u	x	u	-25%	x
CCCC(=O)NCc1cc(-c2nn(C)c(=O)c3ccccc23)ccc1OC	u	6%	-12%[11.3 µM]	3%	0%	i
CCN1CN(Cc2ccco2)CNC1=S	-6%	10%	-11%	-1%	18%	i
COc1ccccc1NC(=O)Nc1nc(CC(=O)NCc2c(F)cccc2F)cs1	21µM*	u	10%	10%	-5%	i
CSc1nc(N)nc(SCC(=O)C(C)(C)C)c1C#N	23µM*	u	33%	2%	-3%	i
Cc1ccc(-n2ncc(C(=O)NCc3cccs3)c2C2CCN(C(=O)OC(C)(C)C)CC2)cc1C	16µM*	16µM*	x	u	-19%	x
CC(=O)NC(CC(=O)Nc1nc(-c2ccc(N(C)S(C)(=O)=O)cc2)cs1)c1ccccc1 (centres undefined)	16µM*	21µM*	-25%	-22%	-1%	i
Cn1nc(-c2ccccc2F)c2cc(C(=O)N3CCN(c4ccc(F)cc4)CC3)sc21	16µM*	u	u	u	-11%	u
CCCCn1nnnc1C(c1ccccc1)N1CCN(c2ccc(F)cc2)CC1 (centres undefined)	u	u	-2%	x	x	u
Cc1ccc(C(C(=O)NC2CCCC2)N(C(=O)Cc2cccs2)c2cccc(C)c2C)o1 (centres undefined)	16µM*	21µM*	-6%	-13%	-1%	i
NCC1C2CCC(O2)C1CO (centres undefined)	6%	8%	x	6%	-1%	i
C/C(=N\NC(=O)Cc1ccc(Cl)cc1)c1ccccc1O	0.16µM*	u	u	u	-39%	u
CCCN(CC(=O)Nc1ccccc1C)C(=O)c1ccc(-c2ccc([N+](=O)[O-])cc2)o1	21µM*	u	2%	-18%	-20%	i
COC(=O)[C@]1(C)N[C@H](c2ccc(SC3CCCCC3)c(OC)c2)[C@@H]2C(=O)N(C)C(=O)[C@@H]21	12µM*	u	2%	-3%	4%	i
Cc1ccccc1OCC(=O)Nc1ccc(C(=O)Nc2ccccc2C(=O)O)cc1	3%	-20%	20%	u	-15%	i
Cc1ccc(NC(=O)CN(C)C(=O)CSc2nccn2C)cc1	-15%	10%	9%	7%	-1%	i
Nc1nc(Cl)nc2c1ncn2C1CCC(CO)O1 (centres undefined)	1.5µM*	1µM*	-7%	6%	2%	i
Cc1ccc(C(=O)N/N=C/c2cc(Br)ccc2O)cn1	5.2µM*	4.1µM*	2µM*	u	-34%	u
